About 83,000 compounds went through this panel and 20% of them were active in at least one assay; those are over-represented in the sample as a whole.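 Activity criterion: percent growth below 10, measured after cells in 96-well plates were exposed to a single compound concentration for 48 hours.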 Values without a mark were called inactive. Calls of active or inactive are those of the source.

Common to all, as to experiment: NCI-60 one-dose screen, 48 h (100 = growth as untreated, 0 = no growth, -100 = all killed)
What all share (conditions): 10 µM unless noted

Assay [1] has as its system NCI-H23 lung.
For assay [2], the system named is NCI-H226 lung.
Assay [3] deals with NCI-H322M lung.
Assay [4] concerns HOP-62 NSCLC.
In assay [5] the test system is NCI-H460 lung.
Assay [6] concerns HOP-92 NSCLC.
For assay [7], the system named is NCI-H522 lung.
The subject of assay [8] is A549/ATCC NSCLC.
Assay [9] concerns 786-0 renal.
Assay [10] relates to COLO 205 colon.
Assay [11] concerns DU-145 prostate.
The test system of assay [12] is K-562 leukemia.
The test system of assay [13] is MALME-3M melanoma.
The test system of assay [14] is MDA-MB-231 breast.
The test system of assay [15] is RXF 393 renal.
Assay [16] deals with SF-268 CNS.
Assay [17] deals with SF-295 CNS.
In assay [18] the test system is SF-539 CNS.
In assay [19] the test system is UACC-257 melanoma.
Assay [20] relates to M14 melanoma.

`CCCN(CCC)S(=O)(=O)c1ccc(C(=O)O)cc1.CCCN(CCC)S(=O)(=O)c1ccc(C(=O)O)cc1.[Cl][Pt+2][Cl].[NH2-].[NH2-]`: the growth in [1] is -44.1% (active); in assay [2] it was 23.2%; in [3], 42.6%; in assay [4], 30.4%; in assay [5] it was 0.596% (active); in assay [6], 5.16% (active). For the same compound, the growth in assay [7] is -54.9% (active); in assay [8], 33%; in [9], 14%; in [10], -57.7% (active); in assay [11], 13.2%; in assay [12] it was 9.96% (active). Also, the growth in [13] was -98.1% (active); in assay [14], -22.8% (active); in assay [15] it was -59.6% (active); in assay [16], 17.5%; in assay [17], 32.9%; in assay [18] it was 15.6%. Further, the growth was -0.891% (active) in [19] and 33% in assay [20].
Turning to `Nc1nc(-c2ccccc2)c(N=Nc2ccc(Cl)cc2Cl)s1`, the growth was -43.8% (active) in assay [1]; -17.4% (active) in [2]; 4.7% (active) in assay [3]; -61.9% (active) in assay [4]; -66.8% (active) in assay [5]; -54.1% (active) in [6]. Besides, the growth in [7] was -15.3% (active); in assay [8] it was 12.5%; in assay [9], -51.9% (active); in assay [10] it was -16.6% (active); in assay [11] it was 2.88% (active); in [12], -44.7% (active). Further, the growth was -47.5% (active) in assay [13]; -89.5% (active) in [14]; -69.7% (active) in assay [15]; -46% (active) in assay [16]; -90.5% (active) in assay [17]; -77.2% (active) in assay [18]. For the same compound, the results for the growth in assay [19] and in [20] were -2.45% (active) and -59.6% (active), respectively.
As for `COc1ccc(SC2c3cc(OC)ccc3Oc3nc(N)c(C#N)c(N)c32)cc1` (stereo not given), the growth in assay [1] was 85.6%; in [2], 87.1%; in assay [3] it was 83.5%; in assay [4] it was 68.2%; in [5], 74.3%; in assay [6], 116%. Also, the growth is 78.4% in assay [7]; 95.8% in assay [8]; 74.8% in assay [9]; 101% in assay [10]; 99.1% in assay [11]; 65.7% in assay [12]. For the same compound, the growth was 91.3% in assay [13]; 82.1% in assay [14]; 62% in assay [15]; 78.8% in assay [16]; 55.2% in assay [17]; 78% in assay [18]. Further, the growth is 120% in assay [19] and 79.7% in [20].
`NCCCCn1c(SCCc2c[nH]c3ccccc23)nnc1-c1ccc2ccccc2n1`: the growth in assay [1] was 11.4%; in assay [2], 55.2%; in assay [3], 18.1%; in assay [4], -49.7% (active); in [5], -76.9% (active); in assay [6], -8.52% (active). Moreover, the growth in assay [7] is -73.1% (active); in assay [8], 8.17% (active); in [9] it was -92.3% (active); in [10] it was -66.6% (active); in assay [11], 42.8%; in assay [12] it was -35.4% (active). Further, the growth in [13] is -99.4% (active); in [14], -83.7% (active); in [15], -38.3% (active); in [16] it was 42.4%; in assay [17] it was -83.4% (active); in assay [18], -99% (active). Moreover, the growth was -89.8% (active) in assay [19] and -90.1% (active) in assay [20].
With `O=C(N/N=C/c1c[nH]c2ccccc12)Nc1ccccc1Cl`, the growth in [1] is 1.51% (active); in assay [2] it was 19.8%; in assay [3] it was 41.7%; in [4], 18.4%; in assay [5] it was 1.98% (active); in assay [6], 3.23% (active). In addition, the growth in assay [7] is -41.8% (active); in assay [8], 15.2%; in assay [9] it was -41.4% (active); in assay [10] it was -39.7% (active); in assay [11], 6.12% (active); in assay [12], 12.2%. Further, the growth is 33.3% in assay [13]; 16.5% in assay [14]; -36.1% (active) in assay [15]; 7.97% (active) in [16]; -37.1% (active) in [17]; -10.7% (active) in assay [18]. Moreover, the growth is 43.8% in [19] and 10.9% in assay [20].
In the case of `Cc1cc(=O)oc2cc(OCC(O)CNN3C(=O)c4cccc5c(N6CCN(C)CC6)ccc(c45)C3=O)ccc12` (stereo not given), the growth in assay [1] is 98.4%; in assay [2], 102%; in [3] it was 101%; in assay [4], 99.8%; in [5], 99.4%; in assay [6], 68.3%. The growth in assay [7] is 98.2%; in [8], 99.8%; in [9], 97.8%; in assay [10], 87.7%; in assay [11], 96.6%; in assay [12], 80.4%. Further, the growth is 14.5% in assay [13]; 89.3% in assay [14]; 82.3% in [15]; 91.4% in assay [16]; 108% in assay [17]; 81.2% in assay [18]. In addition, the growth was 72.9% in assay [19] and 89.7% in assay [20].
For the compound `CCOC(=O)/C(F)=C/C1CC1C(c1ccccc1)c1ccccc1` (stereo not given), the growth in assay [1] was 73.8%; in [2], 91.8%; in assay [3], 80.6%; in [4], 125%; in assay [5] it was 38.7%; in [6], 84.1%. The growth in [7] is 94.8%; in assay [8] it was 91.7%; in [9] it was 93%; in [10], 117%; in [11], 106%; in assay [12] it was 70.4%. In addition, the growth in [13] was 81.2%; in assay [14], 88.4%; in assay [15] it was 77.2%; in assay [16], 99.1%; in assay [17], 88.7%; in assay [18], 96.5%. Also, the growth is 105% in assay [19] and 91.7% in assay [20].
`Cc1ccc(N=Nc2c(N)nn3c(-c4cc5ccccc5oc4=O)ccnc23)cc1`: the growth was 28% in assay [1]; 33.4% in assay [2]; 51.6% in assay [3]; 48.5% in assay [4]; 50% in assay [5]; 49.9% in [6]. In addition, the growth in [7] is 64.9%; in [8], 45.1%; in assay [9] it was 53.4%; in assay [10], 6.35% (active); in [11], 43.7%; in [12], 40.7%. Further, the growth in [13] was 67.1%; in [14], 30.7%; in assay [15] it was 7.4% (active); in assay [16], 56.8%; in [17], 57.4%; in assay [18], -3.24% (active). In addition, the growth in assay [19] was 90.3%; in [20], 46.6%.

The record behind these values is PubChem BioAssay (NCI).
